Results filed as inconclusive are left out. Activity calls are given as the source filed them. Calls follow the shape of the dose curve; as a rule, active = well fitted curve in either direction with a large enough effect (not every such curve was filed as active); inconclusive = small, poorly fitted or top-dose-only effect, or another doubt; inactive = flat fitted curve, though single readings scatter.

Experimental findings from PubChem BioAssay (NCATS) are described below.
% is scaled to controls: 0 for no effect and ±100 for the full control effect.

This experiment in a line: Stat Signaling Pathway (AID 446).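 Also: SIE-controlled beta-lactamase reporter measured as 460/530 nm FRET emission ratio.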 Particulars: ME-180 (cervical carcinoma) SIE beta-lactamase reporter, IL-6 stimulated, 5 h; at 17.2 µM (top of the series) unless noted. The method in brief: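 IL-6/STAT signaling read in ME-180 cells via an SIE beta-lactamase reporter. Stimulus was 40 pM IL-6 (its AC50) for 5 hrs, so both activation and inhibition register.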
With `COc1ccc2c(c1)[nH]c1c(=O)n(CCN(C)C)cnc12`, the activity, negative = inhibition was 8.04% (inactive).
On to `O=C(O)c1ccc(C2CCCCC2)cn1`, for which the activity, negative = inhibition was 15.1% (inactive).
The value for `CCOC(=O)CC1=C(C(=O)OCC)C(c2cc(OC)c(OC)cc2OC)C(C#N)=C(N)O1` (configuration not stated) was 10.5% (inactive); that for `CC(C)(C)NCc1cc2ccccc2[nH]c1=O` was 3.71% (inactive); that for `O=C(O)CCCCCN1C(=O)CCC1=O` was 5.29% (inactive).
In the case of `O=C(Cc1ccc(Cl)cc1)Nc1cccc(-c2nnc(-c3ccco3)o2)c1` it was -1.67% (inactive).
In the case of `COC(=O)CC(=O)Cc1nc(N)nc(Nc2ccc(C)c(C)c2)n1`, the activity, negative = inhibition was 1.4% (inactive).
Turning to `O=C(NCCO)c1cccc2c1C(=O)c1ccccc1-2`, the activity, negative = inhibition is 10.7% (inactive).
Take `COc1ccc(C2C=C(c3ccc(Cl)cc3)Nc3nc(NC(C)=O)nn32)cc1` (configuration not stated): the activity, negative = inhibition is -9.52% (inactive).
For the compound `Cc1ccc(S(=O)(=O)NC(=O)NCc2ccc3c(c2)OCO3)cc1`, the activity, negative = inhibition is 0.559% (inactive).
In the case of `COC(=O)c1ccc(CN(C(C)=O)c2ccccc2)o1` it was 7.8% (inactive); in that of `CCC(=O)Nc1ccc(-c2nnc(-c3ccccc3)o2)cc1`, -0.000551% (inactive); in that of `O=C(NCCOCCOCCNC(=O)c1cccnc1)c1cccnc1`, 3.22% (inactive).
In the case of `COc1cc(OC)cc(C(=O)N2CCC(N3CCN(c4ccccc4)CC3)CC2)c1`, the activity, negative = inhibition was 4.25% (inactive).
Regarding `COc1cccc(C(=O)N2CCN(S(=O)(=O)Cc3ccccc3)CC2)c1OC`, the activity, negative = inhibition was -3.28% (inactive).
`Cc1nc2c(o1)CCc1ccccc1C2N1CCN(C)CC1` (configuration not stated): the activity, negative = inhibition is 3.94% (inactive).
In the case of `Cc1cc(COc2ccccc2OCCN2CCN(C)CC2)no1` it was -0.578% (inactive).
